Among all 240,000 compounds or so, about 15 (0.006%) were called active. Calls follow the shape of the dose curve; as a rule, active = well fitted inhibition curve with a large enough effect; inconclusive = small, poorly fitted or top-dose-only effect, or effect the other way, or another doubt; inactive = no such curve, though single readings can be large or run the other way. These entries were drawn from the full list. Where a SMILES comes first, the peptide text is derived from it.
The compounds below were run against Lysosomal alpha-glucosidase (Homo sapiens) (UniProt P10253) (assay: qHTS Assay for Inhibitors and Activators of Human alpha-Glucosidase From Spleen Homogenate). Details: 4-MU-alpha-glucoside fluorescence; series mostly up to 79.9 µM; activity change, negative = inhibition: at the top concentration.
Excerpt: NIH Chemical Genomics Center [NCGC] NIH Molecular Libraries Probe Production Centers Network [MLPCN] MLPCN Grant: R03 MH084841-01 Assay Submitter (PI): Wei Zheng NCGC Assay Overview: Alpha-glucosidase is responsible for the hydrolysis of terminal, non-reducing 1,4-linked alpha-D-glucose residues, which releases alpha-D-glucose. It is a lysosomal hydrolase that is required for the degradation of a small percentage (1-3%) of cellular glycogen in humans. Deficiency of this enzyme results in glycogen-storage disease type II (GSDII), also referred to as Pompe disease, an autosomal recessive disorder. Structurally normal glycogen is accumulated in the lysosomes and cytoplasm in affected patients, primarily in muscle tissues. Excessive glycogen storage within lysosomes may interrupt normal functioning of other organelles and leads to cellular injury. In turn, this leads to enlargement and dysfunction of the entire organ involved (eg: cardiomyopathy and muscle weakness). It has been reported that the improper folding and trafficking of alpha-glucosidase resulting from genetic mutations may account for a significant number of Pompe patients. […] We optimized this alpha-glucosidase assay in 1536-well plate format for identification of novel small molecule inhibitors or activators with structures other than the sugar analogs in order to develop new pharmacological chaperones. In particular, this assay is directed towards discovering compounds active in a more natural setting, tissue homogenate, that may have been missed by screens of the purified enzyme under more stringent conditions.
NCGC Assay Protocol Summary: This is a fluorogenic enzyme assay with 4-methylumbelliferyl-alpha-D-glucopyranoside as the substrate and human spleen homogenate containing alpha-glucosidase as the enzyme preparation. Upon hydrolysis of this fluorogenic substrate, the resulting product, 4-methylumbelliferone (which excites at 365 nm and emits at 440 nm) can be detected by a fluorescence plate reader. Data were normalized to the controls for basal activity (without enzyme) and 100% activity (with enzyme). The AC50 values were determined from concentration-response data modeled with the standard Hill equation. Assay buffer: 50 mM citric acid (titrated with potassium phosphate to pH 5.0), 0.01% Tween-20 (pH 5.0 is an optimal condition for this enzyme assay) 1536-well assay protocol for the alpha-glucosidase from human spleen homogenate: (1) Add 2 ul/well spleen homogenate (1 ug) (2) Add 23 nL compounds in DMSO solution. The final titration was 0.5 nM to 58 uM. (3) Add 2 ul of substrate (1 mM final) (4) Incubate at 37 C for 40 min (5) Add 2 ul stop solution (1M NaOH and 1M Glycine mixture, pH 10) (6) Detect the assay plate in a ViewLux plate reader (PerkinElmer) with Ex=365 nm and Em=440nm. Keywords: Alpha-glucosidase, Pompe Disease, pharmacological chaperone, chaperone therapy, high throughput screening, alpha-glucosidase inhibitor, MLSMR, MLSCN, NIH Roadmap, qHTS and NCGC
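Also: 0% = enzyme with vehicle and -100% = no enzyme basal signal.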

Activity change, negative = inhibition, inactive:
Cc1nc(-c2ccccc2)sc1-c1nc(-c2ccccc2)ncc1S(=O)(=O)c1ccccc1 -0.37%
CO[C@@]12[C@@H](COC(N)=O)C3=C(C(=O)C(C)=C(N)C3=O)N1C[C@@H]1N[C@@H]12 -0.0282%
Cc1ccc2nc(/C(C#N)=C\c3ccc(OC(=O)c4cccs4)cc3)[nH]c2c1 -2.6%
COc1c(O)c2c(=O)cc(OC)c3c4c(OC)cc(=O)c5c(O)c(OC)c6c(c(c1C[C@@](C)(O)[C@H]6C(C)=O)c23)c54 -8.94%
Clc1ccc(C[n+]2cc(-c3ccc(Cl)cc3)n3c2CCC3)cc1 -3.89%
COc1ccc(NC2=CC(=S)NC(C)(C)C2)cc1 0.55%
O=C(NCC1CC1)C1(C(F)(F)F)C/C(=C\CCO)CCCO1 (stereo not drawn) 3.72%
COc1cc2[nH]c(=O)n(Cc3ccc(C(=O)NC4CCN(Cc5ccccc5)CC4)cc3)c(=O)c2cc1OC -0.526%
COC(=O)C(CC(C)C)NS(=O)(=O)c1cc(Br)ccc1Br (stereo not drawn) 3.71%
C=C1CCN(Cc2ccc(OC)cc2)S(=O)(=O)c2ccccc21 -11.5%
CCOc1cc(C2C(C(=O)OC(C)C)=C(C)NC3=C2C(=O)CCC3)cc([N+](=O)[O-])c1O (stereo not drawn) 1.08%
Cc1ccccc1N/C(SCc1ccc(Cl)cc1)=C(/C#N)C(N)=O 3.19%
Cc1c(-c2ccccc2)n[nH]c1C(=O)N=Nc1c(O)[nH]c2ccccc12 -7.29%
Cc1cc(C)c(NC(=O)CN2C(=O)NC(Cc3ccccc3)C2=O)c(C)c1 (stereo not drawn) 1.21%
CC(=O)c1c(N2CCN(c3ccc(F)cc3)CC2)nc(=S)n(-c2ccccc2)c1C 6.73%
O=C(CP(=O)(c1ccccc1)c1ccccc1)N1CCOCC1 -1.35%
Cc1nn(CCOc2ccc(Br)cc2)c(C)c1[N+](=O)[O-] 5.99%
COc1cc(OC)c2c(C)cc(=O)oc2c1C(CCN1CCCCC1)c1ccc(N(C)C)cc1 (stereo not drawn) 2.28%
Cc1ccc(-c2nc(C)sc2CC(=O)OCC(=O)Nc2c(F)cccc2F)cc1 0.406%
CCCCCCCC[C@@H](O)/C=C/C=C/C=C\[C@@H](O)CCCC(=O)O 1.53%
COc1ccc(CN2CCC(=O)c3ccccc3S2(=O)=O)cc1 -5.9%
COc1ccc(C2CC(O)(c3ccccc3)Oc3cc(C)cc(C)c32)cc1 (stereo not drawn) -2.15%
COC(=O)[C@@]1(C)C=C[C@@H](Cc2ccccc2)N1C(C)=O -11.6%
O=C(C1CCN(c2nnc(-n3cccc3)s2)CC1)N1CCc2ccccc2C1 -3.74%
O=C(CSc1ccccn1)Nc1nc2c(ccc3ccccc32)s1 -2.23%
CC(C)C(NS(=O)(=O)c1ccc(-c2ccc(Br)cc2)cc1)C(=O)O (stereo not drawn) 9.33%
C[C@@H](O)[C@@H]1NC(=O)[C@H](CCCCN)NC(=O)[C@H](Cc2c[nH]c3ccccc23)NC(=O)[C@H](Cc2ccccc2)NC(=O)[C@H](Cc2ccccc2)NC(=O)[C@H](CC(N)=O)NC(=O)[C@H](CCCCN)NC(=O)[C@@H](NC(=O)[C@@H]2CCCN2)CSSC[C@@H](C(=O)N[C@@H](CCCCN)C(=O)O)NC(=O)[C@H](CO)NC(=O)[C@H](CO)NC(=O)[C@H](Cc2ccccc2)NC1=O (HELM PEPTIDE1{P.C.K.N.F.F.W.K.T.F.S.S.C.K}$PEPTIDE1,PEPTIDE1,2:R3-13:R3$$$V2.0) 6.58%
CSc1ccccc1N1CCN(CCCCCC(=O)NC2CCCc3ccccc32)CC1 (stereo not drawn) -1.62%
CC[C@H](C)[C@H](NC(=O)[C@H](Cc1ccc(O)cc1)NC(=O)[C@@H](NC(=O)[C@H](CCCN=C(N)N)NC(=O)[C@@H](N)CC(=O)O)C(C)C)C(=O)N[C@@H](Cc1cnc[nH]1)C(=O)N1CCC[C@H]1C(=O)N[C@@H](Cc1ccccc1)C(=O)O -2.98%
Cc1ccc2c(c1)C(c1ccccc1)N(C(=O)c1ccc(S(=O)(=O)N3CCOCC3)cc1)CC(=O)N2 (stereo not drawn) 3.75%
COC(=O)[C@@]1(Cc2ccccc2)[C@H]2c3cc(C(=O)N(C)C)n(CCSCCO)c3C[C@H]2CN1C(=O)c1ccccc1 0.272%
Cc1ccc(CNC(=O)C2(C(F)(F)F)C/C(=C\CCO)CCCO2)o1 (stereo not drawn) -3.58%
O=C(c1cc(C(F)(F)F)cc(C(F)(F)F)c1)N1CCC2(CCCN(c3ccccn3)C2)CC1 2.45%
CCCN1CCC(=O)N(C(CSc2ccc(OC)cc2)Cc2ccccc2)CC1 (stereo not drawn) -8.71%
CCCCNC(=S)N/N=C1\CCCCc2ccccc21 -7.3%
C=CCCN(C(Cc1ccccc1)C(=O)OC)S(=O)(=O)c1cc(Br)ccc1Br (stereo not drawn) 0.718%
Cc1ccccc1Nc1scc(-c2ccc(Br)cc2)[n+]1-c1ccccc1C -4.94%
Cc1nc(C(=O)N2CCCC(C(=O)c3ccc(Cl)cc3)C2)cs1 (stereo not drawn) 1.42%
CC1=CC(=C(C#N)c2nc3ccccc3s2)C=C(C)N1c1ccc(F)cc1F 1.11%
Cc1cc(C(=O)OCC(=O)Nc2nccs2)c2ccccc2n1 2.11%
O=C1NC(=Nc2ccc(Cl)cc2)SC1Cc1cccc(Cl)c1Cl (stereo not drawn) -5.67%
Cc1ccc(S(=O)(=O)N(CC(=O)Nc2cccc([N+](=O)[O-])c2)Cc2ccc(Cl)cc2)cc1 2.83%
COc1ccc(C2=Nc3cc(C)ccc3OC2)cc1 -4.38%
CCOC(=O)Cn1c(=O)sc2cccc(Cl)c21 -7.95%
CCN(CC)CCNC(=O)c1sc2ncn(CC(=O)Nc3ccc(C)c(Cl)c3)c(=O)c2c1C -3.52%
Cc1cccc2c1-c1sc(C(=O)NCCCN3CCc4ccccc4C3)cc1CO2 18.1%
O=C1/C(=C/c2coc3ccc(O)cc3c2=O)SC(=S)N1c1ccccc1 4.43%
CC[C@H](C)[C@H](NC(=O)[C@H](CCCNC(=N)N)NC(=O)[C@H](CCCNC(=N)N)NC(=O)[C@H](CC(C)C)NC(=O)[C@H](Cc1ccccc1)NC(=O)CNC(=O)CNC(=O)[C@@H](N)Cc1ccc(O)cc1)C(=O)N[C@@H](CCCNC(=N)N)C(=O)N1CCC[C@H]1C(=O)N[C@@H](CCCCN)C(=O)N[C@@H](CC(C)C)C(=O)N[C@@H](CCCCN)C(=O)N[C@@H](Cc1c[nH]c2ccccc12)C(=O)N[C@@H](CC(=O)O)C(=O)N[C@@H](CC(N)=O)C(=O)N[C@@H](CCC(N)=O)C(=O)O -9.54%
COc1ccc(-c2ccc(C3C4C=CCCC4(C)C(=O)N3Cc3ccccc3)c(F)c2)cc1OC (stereo not drawn) -2.95%
Cc1ccc(-n2c(SCC(=O)N3c4ccccc4Sc4ccccc43)nnc2-c2ccncc2)cc1 -8.44%
BrC1C(Br)C(Br)C(Br)C(Br)C1Br (stereo not drawn) 5.06%
CCCC(Cl)CCCC(Cl)CCC(Cl)CCC(Cl)CCC(Cl)CCCC(Cl)CCC (stereo not drawn) -7.48%
O=C(NC(CC(=O)N1CCN(c2ccccc2)CC1)c1ccccc1)c1ccccc1Cl (stereo not drawn) -4.71%
CC1(C)Cc2cccc(OCC(=O)N3CCN(c4ccc([N+](=O)[O-])cc4)CC3)c2O1 -6.17%
O=C1C2C(c3ccccc3)CC=CC2C(c2ccoc2)N1Cc1ccccc1 (stereo not drawn) -8.93%
COC(=O)CCc1ccccc1S(=O)(=O)N(CCC(=O)OC)Cc1ccccc1 3.68%
C=CCSC(CC)(CC)C(N)=O 0.0084%
C/C(=N\NC(=S)Nc1ccc(C)cc1)c1cc2ccccc2o1 10.6%
O=C(OCC(COC(=O)c1ccccc1)(COC(=O)c1ccccc1)COC(=O)c1ccccc1)c1ccccc1 -1.65%
Nc1nc2c(ncn2[C@@H]2O[C@H](COP(=O)(O)OP(=O)(O)OP(=O)(O)O)[C@@H](O)C2O)c(=O)[nH]1 (stereo partly drawn) 1.86%
C[C@H]1CCC[C@@]2(C)CCCC[C@]12O -4.13%
CCC(C(=O)Nc1ccc(C(C)C)cc1)c1ccccc1 (stereo not drawn) -5.23%
COc1ccc(C2/C=C\CN(C(=O)c3ccc(C)cc3)C(Cc3ccccc3)C(=O)N2Cc2ccc(F)cc2)cc1 (stereo not drawn) -1.47%
CC(C)CC(COCc1ccc(Cl)cc1)N1CCN(C(=O)c2ccc(C(F)(F)F)cc2)CCC1=O (stereo not drawn) -1.89%
COc1ccc(C(CCN2CCOCC2)c2c(OC)cc(OC)c3c2OC(=O)CC3c2ccc(OC)cc2)cc1 (stereo not drawn) -1.9%
Cc1ccc(Nc2nc(C)cc(C)c2C(N)=O)cc1 -2.03%
O=C(CN1C(=O)NC(Cc2ccccc2)(Cc2ccccc2)C1=O)NCC1CCCCC1 0.793%
C=C1CCN(C(CC(C)C)C(=O)NCc2cc(OC)c(OC)c(OC)c2)S(=O)(=O)c2ccccc21 (stereo not drawn) -1.04%
CCOC(=O)C(=CNNc1ccsc1C(=O)OC)C(=O)OCC 4.66%
CCCCN(CC)CCNC(=O)CCNC(=O)Cn1ccc2ccccc2c1=O -7.84%
O=C(CCCc1ccccc1)NCc1ccccc1 0.497%
COC(=O)c1c(C)[nH]c(C(=O)/C=C/c2ccc(Cl)cc2)c1C 2.56%
O=c1ccn([C@@H]2O[C@H](COP(=O)(O)OP(=O)(O)OP(=O)(O)O)[C@@H](O)[C@H]2O)c(=O)[nH]1 1.76%
COCOc1cc(OC)ccc1C(=O)/C=C/c1ccc([N+](=O)[O-])cc1 -9.06%
CC(C)CO -4.92%
CC(=O)Nc1ccc(S(=O)(=O)N2N=NC3C2C2CC4C3(CN(C(=O)OC(C)(C)C)S4(=O)=O)O2)cc1 (stereo not drawn) -4.01%
O=C(CCN1CCCCC1)N=Nc1c(O)[nH]c2ccccc12 1.76%
CC(=O)OCC(NC(=O)C(Cc1ccccc1)NC(=O)OC(C)(C)C)C1OC(n2ccc(=O)[nH]c2=O)C(OC(C)=O)C1OC(C)=O (stereo not drawn) 3.72%
COc1ccc(NC(=O)c2sc(N3CCOCC3)nc2-c2ccccc2)c(OC)c1 -8.66%
S=C(NNC(=S)NC1CC2CCC1C2)NC1CC2C=CC1C2 (stereo not drawn) 7.45%
O=S(O)S(=O)(=O)O -1.43%
COc1ccc(-c2ccc(OC)c(C3C4C=CCC(C)C4C(=O)N3Cc3ccccc3)c2)cc1C (stereo not drawn) -0.333%
COC(=O)c1ccc([C@@H](O)[C@H](C)C(=O)CC(=O)OC(C)(C)C)cc1 -10.4%
O=C(Cc1c[nH]c2ccccc12)N/N=C/c1cccc(F)c1 -8.44%
CCN(CC)CCNCc1ccc(OCc2ccc(Cl)nc2)c(OC)c1 -0.785%
N#CC1=C(N)Oc2[nH]c(=S)[nH]c(=O)c2C12C(=O)Nc1ccccc12 (stereo not drawn) -1.33%
C/C(=N\NC(=O)c1cc2c(s1)CCC(C)C2)c1cccnc1 (stereo not drawn) 0.124%
O=C(Nc1cccc(CCc2ccccn2)c1)c1ccc(Cl)cc1 3.21%
C=C1/C(=C\C=C2\CCCC3(C)C2CCC3C(C)/C=C/C(O)C2CC2)CC(O)CC1O (stereo not drawn) 4.41%
Clc1ccc(C2=CSC3=Nc4cccc5cccc(c45)N23)cc1 1.96%
CCOc1ccc(CN2CCN(Cc3ccc(C)o3)CC2CCO)cc1 (stereo not drawn) -3.3%
COc1ccc(NC(C(=O)Nc2cccc(C(C)=O)c2)c2ccccc2)cc1 (stereo not drawn) -8.55%
N#CCC(=O)N/N=C/c1ccc(SCC(=O)Nc2ccccc2)o1 -3.71%
O=C(O)c1ccc(/C=C2/SC(=S)N(c3cccc(C(F)(F)F)c3)C2=O)cc1 -6.48%
O=c1cc(-c2ccc(O)cc2)oc2c(-c3cc(-c4cc(=O)c5c(O)cc(O)cc5o4)ccc3O)c(O)ccc12 5.22%
COc1ccc([N+](=O)[O-])cc1NC(=O)C(C)OC(=O)C1c2ccccc2Oc2ccccc21 (stereo not drawn) -3.57%
Cc1cc(C)nc(NS(=O)(=O)c2ccc(N/C=C\C(=O)c3cccs3)cc2)n1 -0.279%
CC(=O)N1CC[n+]2c(-c3ccc([N+](=O)[O-])cc3)csc21 2.47%
